# Source: PubChem BioAssay
# Most compounds without a hit are left out; they make up all but 4.7% or so of the library.
# TIM10 inh: inhibits growth of TIM10 yeast strain; 1.4% of 330,000 active; inhibition, % at 10 µM; S. cerevisiae TIM10 strain growth, BacTiter-Glo luminescence, 24 h; AID 463195;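 active means inhibition of 40% or more at the single tested concentration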;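 further: wild-type TIM10 isogenic control strain grown at permissive 25 °C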
# ATG4B inh: blocks human ATG4B protease cleavage of LC3 substrate | Q9Y4P1 | ATG4B cleavage of LC3-PLA2, NBD-HPC fluorescence, 1 h | inhibition, % at 8.33 µM | 0.51% of 340,000 active | AID 504462; in the data active means inhibition above about 40%
# Target sequence (Q9Y4P1 whole entry, looked up): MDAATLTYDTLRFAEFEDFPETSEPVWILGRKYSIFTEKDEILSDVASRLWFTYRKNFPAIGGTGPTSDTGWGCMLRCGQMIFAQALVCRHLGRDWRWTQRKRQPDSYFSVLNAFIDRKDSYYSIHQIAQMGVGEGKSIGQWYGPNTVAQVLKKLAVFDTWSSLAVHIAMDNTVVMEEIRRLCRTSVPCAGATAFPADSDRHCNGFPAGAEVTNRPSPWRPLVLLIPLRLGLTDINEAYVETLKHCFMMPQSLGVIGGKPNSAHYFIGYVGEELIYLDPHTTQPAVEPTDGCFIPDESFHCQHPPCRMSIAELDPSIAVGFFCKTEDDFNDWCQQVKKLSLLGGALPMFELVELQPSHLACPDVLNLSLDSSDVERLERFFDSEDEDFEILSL
# SKKanGAS inh: blocks kanamycin growth of S. pyogenes SKKanGAS strain; 1.3% of 300,000 active; BacTiter-Glo, 6 h; inhibition, % at 7.5 µM;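 active means mean replicate score, as percent of positive control median, at least 50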;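 further: strain carries kanamycin resistance gene driven by streptokinase promoter and grows in 40 µg/ml kanamycin; loss of luminescence reflects streptokinase promoter inhibition or plain growth inhibition; 0% = median of DMSO wells and 100% = positive control at its reference dose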
# PfHsp90 set2: growth inhibition of yeast expressing Plasmodium Hsp90 | S. cerevisiae expressing PfHsp90, BacTiter-Glo ATP, 48 h; yeast lacking PDR1 and PDR3 efflux regulators | inhibition, % at 9.4 µM | AID 504621 | 0.32% of 310,000 active;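 active means every replicate shows inhibition above about 80%, whatever the replicate mean, limit read from the data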;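 further: 0% = DMSO neutral controls and 100% = 20 µM radicicol positive controls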
# tim23-1 inh: tim23-1 yeast growth inhibition; S. cerevisiae tim23-1 growth, BacTiter-Glo luminescence, 24 h; inhibition, % at 20 µM; 1.3% of 330,000 active; AID 463212;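 active means growth inhibition of the mutant yeast at or above 50%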;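 further: temperature-sensitive mutant grown at 25 °C; plate controls were DMSO-treated mutant yeast for no effect and medium wells lacking yeast for full effect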
# tim10-1 inh: inhibits growth of tim10-1 mutant yeast. 2.2% of 330,000 active. S. cerevisiae tim10-1 ts strain growth, BacTiter-Glo, 24 h. inhibition, % at 20 µM;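 active means inhibition of at least 40%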;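 further: mutant grown at 25 °C; 0% = DMSO wells with yeast and 100% = wells holding no yeast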
# tim10-1 confirm: tim10-1 yeast growth inhibition, confirmed | shares compounds with tim10-1 inh | S. cerevisiae tim10-1 ts strain growth, BacTiter-Glo, 24 h | inhibition, % at 20 µM | 56% of 7,400 active | AID 463213;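 active means inhibition of yeast growth at or above a set limit in either of two repeat tests at 20 µM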;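 further: tim10-1 mutant grown at permissive 25 °C to find synthetic lethal compounds; 0% = DMSO yeast wells and 100% = medium wells without yeast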
# TIM10 conf: TIM10 yeast growth inhibition, confirmed; shares compounds with TIM10 inh; S. cerevisiae tim10 strain growth, BacTiter-Glo luminescence, 24 h; inhibition, % at 10 µM; 63% of 4,600 active;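 active means inhibition of yeast growth at or above a set limit in either of two replicates at 10 µM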;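 further: this counterscreen used the strain with wild-type TIM10; 0% = yeast with DMSO and 100% = medium wells lacking yeast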
# Active calls of the source: *; ? = inconclusive; · = no result given.
SMILES,TIM10 inh,ATG4B inh,SKKanGAS inh,PfHsp90 set2,tim23-1 inh,tim10-1 inh,tim10-1 confirm,TIM10 conf
CCCC(=O)Nc1c(-c2ccc(OC)cc2)c(=O)c2ccccc2n1C,-14,2,2,-10,-3,10,·,·
N=c1sc2ccccc2n1-c1ccccc1,-9,13,0,14,1,12,·,·
Nc1c(C(=O)c2ccc(Br)s2)oc2ccccc12,43*,-12,7,6,31,47*,35*,42*
CCc1cc(-c2n[nH]c(=S)n2Cc2ccccc2)cs1,44*,-6,3,-8,39,42*,19,41*
COc1ccc2c(c1)/C(=C/c1cc(OC)c(OC)c(OC)c1)C(=O)N2,·,-4,·,-7,·,·,·,·
COc1ccc(OC)c(NC(=O)CCN2CCN(Cc3ccccc3)CC2)c1,-9,-2,-2,-11,4,-14,·,·
CC(C)(C)n1[nH]c2c3c(ccc2c1=O)C(=O)c1ccccc1C3=O,65*,-17,26,·,28,45*,40*,57*
CCOC(CNC(=O)CN1C(=O)COc2ccc(S(=O)(=O)N3CCOCC3)cc21)OCC,9,-1,6,35,11,-5,·,·
Cc1ccc(O)c(-c2cc(-c3cccc(F)c3)n[nH]2)c1,43*,4,30,100*,36,53*,34*,21
Oc1ccc(/C=N/NC(=S)NC2CC3CCC2C3)cc1 (stereo not given),58*,-13,-2,-10,42,42*,30,27
Cc1cc(=O)[nH]c(/N=C(\N)Nc2ccc3c(c2)OCCO3)n1,4,-4,4,11,-7,-5,·,·
CCc1cc2cc3c(cc2nc1SCC(=O)N1CCN(C(=O)c2ccco2)CC1)OCO3,1,-8,0,3,33,21,·,·
Cc1cc(C(=O)CCl)c(C)n1-c1cccc(S(=O)(=O)N2CCOCC2)c1,46*,9,8,·,38,48*,30*,46*
CC(=O)Nc1ccc(S(=O)(=O)N2CCSC2c2ccc(C)cc2)cc1 (stereo not given),42*,-13,1,5,32,41*,28,34*
Cc1ccccc1CS(=O)(=O)c1nnc([C@H](CC(C)C)NC(=O)OC(C)(C)C)o1,57*,1,-1,?,39,65*,48*,49*
CCN1CCCC(OC(=O)c2cc(-c3ccccc3Cl)nc3ccccc23)C1 (stereo not given),49*,14,7,-4,12,48*,33*,37*
O=C(Nc1ccc(Cl)c(Cl)c1)C1=Cc2ccccc2OC1,50*,36,75*,20,44,40*,53*,60*
CC1CCN(S(=O)(=O)c2ccc(NC(=O)c3ccncc3)cc2)CC1,18,1,-2,-37,30,37,·,·
COc1ccc(C(=O)N/C(=C\c2ccco2)C(=O)NCCCn2ccnc2)cc1,-12,-4,-6,-14,2,1,·,·
Cc1cc(N2C(=O)C=CC2=O)c([N+](=O)[O-])cc1C,83*,-11,·,117*,4,95*,93*,95*
CCCCn1c(CCC)nc([N+](=O)[O-])c1Sc1ccc(Cl)cn1,49*,-12,-4,-22,47,44*,40*,42*
O=C(Nc1ccc2c(c1)OCO2)c1noc2c1CCCCC2,25,6,-1,-30,35,25,·,·
COc1cccc(CNS(=O)(=O)c2ccc(N3CCCC3=O)cc2)c1,-5,3,-3,18,-2,8,·,·
Cc1ccc(C)n1N1C(=O)/C(=C\c2ccc(Cl)cc2)SC1=S,63*,-1,-3,13,7,69*,61*,64*
Oc1ccc(Br)cc1-c1cc(-c2ccccc2)n[nH]1,58*,8,80*,-4,15,47*,22,-2
